The text below walks through data of the supplement of paper PMC10338343.

± gives the standard deviation.

This assay deals with EfPiwi piRISC loaded with L1MC piRNA (26 nt). Briefly: pre-steady-state target cleavage rate (min^-1); auxiliary factor: 500 nM Ephydatia muelleri Gtsf1; guide: L1MC piRNA 5'p-UAACUAAAUACUAUGCAAGCUGUAGG; MIWI and MILI are mouse PIWI proteins and EfPiwi is from a freshwater sponge; tags in brackets are library labels; higher = faster piRNA-guided slicing of the target. The procedure, abridged: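 The pre-steady-state cleavage rate came from a burst-and-steady-state fit to pooled data from three Cleave-'n-Seq trials, in which uncleaved targets were sequenced and normalised to depth and to weakly complementary targets. Each reaction held 0.1 nM transcribed, DNA-blocked target RNA library and 1 nM active affinity-purified piRISC carrying one synthetic guide, with or without 500 nM GTSF1 partner protein, in HEPES–potassium acetate buffer at 33 °C for 0–8 or 0–960 min. k3 was capped at 0.0001 min^-1.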
On to UCCUCCUACAGCAUGCAUAGUAUUUUGUUA, for which the “pre-steady-state target cleavage rate” value worked out at 0.00297 ± 0.0021.
For the sequence UCCUGGAUCAGCCUUGCAUAGUAUUUAGUUA, the “pre-steady-state target cleavage rate” value was 0.0303 ± 0.0094.
Next, UCCUGGUACAGCUUGCAUAGUAUAUUCAAA: 0.00341 ± 0.0028; UCCUGGAUGUCGAACGAUACUAUUUUGUUA: below 0.0001; UCCUGGAACAGCUAGCAUAGUAAUUAGUUA: 0.0062 ± 0.0028.
Next, UCCUGGAACAGCUUGCAUAGUAGUUAGUUA: 0.00926 ± 0.0027; UCCUGGAUGUCGAACCAUAGUAUUAAGUUA: below 0.0001; UCCUGGAUCAGCUUGCUUAGUAAUUAGUUA: 0.0988 ± 0.033.
Next, UCCUGGAACAGCCUUGCAUAGUAUUUAGUUA: 0.0147 ± 0.0046.
On to UCCUGGUACAGCUUGCAUAGAAUUUAGAAA, for which the “pre-steady-state target cleavage rate” value stood at 0.00253 ± 0.0021.
Next, “UCCUGGAUCAGCUUGCAUAGUAUUUAGUUU [g2:g22:cont:t1U]”: 0.121 ± 0.025; UCCUGGAUGUGCUUGCAUAGUAUUUAAUUA: 0.113 ± 0.038.
UCCUGGAUGUGCUUGCAUACUAUUUAGAUA: the “pre-steady-state target cleavage rate” value amounted to 0.00202 ± 0.0015.
For the sequence UCCUGCUACAGCUUGCAUAGUUAUUUAGUUA, the “pre-steady-state target cleavage rate” value was 0.00578 ± 0.0032.
As for UCCUGGUACAGCGUGCAUAGUAUUUAGUUA, the “pre-steady-state target cleavage rate” value was 0.0121 ± 0.004.
For UCCUGCUACAGCUUGCAUAGUAAUUACUUA the value was 0.0026 ± 0.0026; for UCCUGGUACAGGUUGCAUAGUAUUUAGUAA, 0.00428 ± 0.0022; for UCCUGGAUGAGCUUGCAUAGUUUUUAGAAA, 0.00315 ± 0.0019.
With UCCUCCUACAGCUGGCAUAGUAUUUAGUUA, the “pre-steady-state target cleavage rate” value amounted to 0.0728 ± 0.02.
For UCCUGGAUGUCGAACGUCAGUAUUUAGUUA the value was below 0.0001; for UCCUGCUAGUGCUUGCAUAGUAUUUAGAAA, 0.00258 ± 0.0014.
For UCCUGGUACAGCUUGCAUAGUAUUAUAGUUA the value was 0.00555 ± 0.0023; for UCCUGCGUACAGCUUGCAUAGUAUUUAGUUA, 0.0434 ± 0.012; for UCCUGGAUGUCGAUGCUUAGAAUUUAGUUA, below 0.0001.
For UCCUGCUACAGCUUCCAUAGUAUUUAGAUA the value was 0.00303 ± 0.00093; for UCCUGGUACAGCUUCGAUAGUAUUUACAAA, 0.00595 ± 0.0049; for UCCUGGAAGAGCUAGCAUAGUAUUUAGUUA, 0.00727 ± 0.0022.
Take UCCUGGAACAGCUUCCAUAGUAUUUAGAAA: the “pre-steady-state target cleavage rate” value was determined as 0.00411 ± 0.0022.
Next, UCCUGGUACAGGUUGCAUAGUAUUUAGUUA: 0.0211 ± 0.0053; UCCUGGUACAAGCUUGCAUAGUAUUUAGUUA: 0.0481 ± 0.014.
Next, UCCUGCUACAGCUUCCAUAGUAUAUAGUUA: 0.00251 ± 0.0024.
For UCCUGCUACAGCUUGCGUAGUAUUUAGUUA the value was 0.0375 ± 0.011; for UCCUGCUACUGCUUGCAUAGAAUUUAGUUA, 0.00563 ± 0.002; for UCCUGCUACAGCUUGCAUAGUAUUUAGUUUA, 0.0608 ± 0.016.
Take UCCUGGAUGUCGAACGUAUGUAUUUAGAUUA: the “pre-steady-state target cleavage rate” value is below 0.0001.
For UCCUGGUACAGCUUCCAUAGUAUUUAGUAA the value was 0.00378 ± 0.0022; for UCCUCCUACAGCUUGGUAAGUAUUUAGUUA, 0.00379 ± 0.0034.
UCCUGCUACAGCUAGCAUAGUAAUUAGUUA: the “pre-steady-state target cleavage rate” value was determined as 0.00598 ± 0.0018.
Next, UCCUGGAUGUCGUUGCAUAGUAGUUUAGUUA: 0.0087 ± 0.005.
For UCCUGGAUGAGCUUGCAUAGUAUUUUAGUUA the value was 0.00631 ± 0.0035.
